Source: ChEMBL document CHEMBL3988442, “University of Dundee, Small-Polar-MMV Screening Library” (2021)

Key:
[1] = target: T1, Aspartate--tRNA(Asp/Asn) ligase (Mycobacterium tuberculosis (strain ATCC 25618 / H37Rv)) (UniProt P9WFW3); assay: Assay for Asp RNA synthetase-1 from Mycobacterium tuberculosis; format: functional; set-up: scale not given: direction of the effect not stated beside the values; conditions: 30 µM; further: in the data most compounds retested in dose-response had high values
T1 sequence (whole entry): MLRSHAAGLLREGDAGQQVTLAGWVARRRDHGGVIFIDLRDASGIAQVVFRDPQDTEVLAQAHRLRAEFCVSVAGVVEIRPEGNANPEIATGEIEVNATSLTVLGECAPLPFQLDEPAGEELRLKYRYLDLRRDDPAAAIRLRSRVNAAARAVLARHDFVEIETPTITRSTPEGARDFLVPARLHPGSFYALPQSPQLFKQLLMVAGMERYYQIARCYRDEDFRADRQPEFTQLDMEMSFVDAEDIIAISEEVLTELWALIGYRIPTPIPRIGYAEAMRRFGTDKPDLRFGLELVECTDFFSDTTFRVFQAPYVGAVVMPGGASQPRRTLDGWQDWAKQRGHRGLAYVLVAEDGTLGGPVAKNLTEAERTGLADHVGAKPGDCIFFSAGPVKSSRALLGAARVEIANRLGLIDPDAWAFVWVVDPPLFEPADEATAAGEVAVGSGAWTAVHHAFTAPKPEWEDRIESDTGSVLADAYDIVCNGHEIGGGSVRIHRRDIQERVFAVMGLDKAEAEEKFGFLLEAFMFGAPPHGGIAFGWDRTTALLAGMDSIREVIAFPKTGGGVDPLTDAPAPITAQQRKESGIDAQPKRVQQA

[2] = target: Shiga toxin 2 (Escherichia coli O157:H7) (UniProt P09385+P09386); assay: E. coli 0.157:H7 Shiga Toxin SOP - stx2 screening assay; format: functional; set-up: scale not given: direction of the effect not stated beside the values; conditions: 30 µM

| SMILES | Percent Effect [1] | Percent Effect [2] |
| --- | --- | --- |
| Cc1nc(CN(C)C2CCN(CC3CCCCC3)C2)no1 (centres undefined) | -2.62% | -9.5% |
| CCCc1n[nH]c(C2CN(CCCOc3ccccc3)CCO2)n1 (centres undefined) | 0.946% | 5.54% |
| O=C(NCC1CC1)C1CN(C(=O)c2cccnc2)CC12CCOCC2 (centres undefined) | -2.58% | -10.2% |
| CN1CC(c2ccccc2)CC2(CCN(CC(=O)N(C)C)CC2)C1 (centres undefined) | -3.52% | 15.8% |
| COc1ncccc1NC(=O)c1cccc(C)n1 | 1.43% | -22.7% |
| COCCC(=O)N1C[C@@H]2COC[C@]2(COCc2cccnc2)C1 | 2.14% | -6.81% |
| Cc1nc[nH]c1CN1C[C@@H]2CC[C@H](C1)N(C(=O)CCNS(C)(=O)=O)C2 | -4.9% | -0.862% |
| Cc1nc(C)n(C2CCCN(C(=O)c3csc(C(C)C)n3)C2)n1 (centres undefined) | 7.62% | 4.53% |
| O=C(NCCCNC(=O)c1cccc(O)c1)Nc1ccc(F)cc1F | -6.98% | -56% |
| CN(Cc1nccn1CC(F)(F)F)C(=O)c1cccc(C#N)c1 | 1.68% | -1.08% |
| COc1ccc(C(=O)N2CCC(Nc3cccnn3)CC2)c(OC)c1 | -0.568% | 8.84% |
| COCCNC(=O)[C@@H]1CC[C@@H]2[C@@H](CCN2Cc2cnn(C)c2)O1 | 2.71% | -20.8% |
| CCC(O)CN1CCN(C(=O)c2ccnc(N(C)C)c2)CC1 (centres undefined) | -4.29% | -17.1% |
| Cc1cnc2c(c1NCc1ccncc1)c(=O)n(C)c(=O)n2C | -5.41% | 1.78% |
| Cc1ccoc1C(=O)N1CCOCC2(CCN(c3ncccn3)C2)C1 (centres undefined) | 5.74% | 8% |
| Cc1cnn(C2CCCN(C(=O)c3ccc(N(C)C)nn3)C2)c1 (centres undefined) | -1.49% | -0.265% |
| O=C(O)c1coc(COc2cccc(F)c2)n1 | -2.21% | -2.73% |
| Cc1ccc(CN2C[C@@H]3COC[C@H](C(=O)N4CCCCO4)[C@@H]3C2)o1 | 1.57% | -5.34% |
| O=C(Cn1ccc2c(Cl)cccc21)N[C@@H](C(=O)O)c1ccccc1 | -6.24% | -13.8% |

| SMILES | Percent Effect [1] | Percent Effect [2] |
| --- | --- | --- |
| O=C(C1CCC1)N1CCN(Cc2ccsc2)[C@H]2CS(=O)(=O)C[C@H]21 | -4.67% | -39.6% |
| Cc1noc(CN2CCN(Cc3cccs3)CC2)n1 | -1.85% | 1.32% |
| CCCS(=O)(=O)N1CCN(c2cc(-n3nc(C)cc3C)nc(C)n2)CC1 | -3.15% | -4.71% |
| CCn1cc(CN2CCCN(C(=O)C3=NN(C)C(=O)CC3)CC2)cn1 | 0.98% | 10.4% |
| Cc1nn(C)c(N2CCOCC2)c1CNC1CCc2ccccc2C1 (centres undefined) | -2.23% | -3.73% |
| O=C1NCCN(CC2CC2)C12CCN(Cc1ccco1)CC2 | 24.3% | -8.3% |
| Cc1cccc(CN2CCN(Cc3ccccc3)CC(O)C2)n1 (centres undefined) | 2.13% | 13.4% |
| Cc1nnc2n1CCN(C(C(=O)NC1CC1)c1ccccc1)C2 (centres undefined) | -4.48% | 15.2% |
| O=C([C@H]1CCCO1)N1CCc2ncnc(NC3CC3)c2CC1 | 2.52% | -32% |
| Cc1ncsc1C(=O)NC1CCN(CC(=O)N(C)c2ccccc2)CC1 | -3.57% | 34% |
| CC(=O)N1CCC2(CC1)COCCN2CCN(C)C | 0.524% | 1.75% |
| COc1cccc(COCC(=O)N2CCCC(N3CCCC3)CC2)c1 (centres undefined) | -5.12% | 12.6% |
| CC(C)c1nn(C)c(N(C)C)c1CNCc1ccccc1CN(C)C | -0.745% | 23.7% |
| Cc1nc(CNCc2c(C)nn(C)c2N2CCOCC2)cs1 | -5.61% | 23.3% |
| CN(C)C(=O)COC[C@]12COC[C@H]1CN(CC1CCC1)C2 | -8.17% | -9.5% |
| COc1cccc2cc(CNC(C)(C)C(=O)N3CCC(O)CC3)oc12 | -1.57% | 4.9% |
| Cc1cnn(CC2CCCN2Cc2ncc(-c3ccccc3)o2)c1 (centres undefined) | 4.6% | 25.3% |
| Cc1cc(C(=O)NCC(C)N2CCc3ccccc32)no1 (centres undefined) | -0.278% | -26.5% |
